IkB sig inh = IkB Signaling; Potency, µM (doses to about 57.1 µM), for the others: top-dose IkBa stabilization activation; ABC-DLBCL IkBa-CBG/CBR dual luciferase ratio, 4 h; response scale: scaled: untreated 0%, proteasome inhibitor 100%; AID 445, 2006; hit rate 0.04% among 110,000; active = well fitted curve in the direction sought with a large enough effect in the signal ratio, not every such curve was filed as active; inconclusive = small, poorly fitted or top-dose-only effect, or a change in a side signal; the % refers to the signal ratio;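 note: potency is the fitted concentration of half-maximal effect; the direction sought is a rising ratio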
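Luminescence ratio of IκBα-fused green versus native red beetle luciferase in OCI-Ly3 cells, 4 h post-doxycycline with compound; red signal alone, scaled from basal (0%) to zero light (-100%), flagged nonspecific or cytotoxic effects.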
GFP derepression = qHTS Assay for Epigenetic Modulators | AID 597, 2007 | Potency, µM (top dose mostly 46.1 µM), for inactives: at the highest dose GFP derepression (activation) | mouse C127i GFP locus derepression, cytometry, 30 h | hit rate 0.09% among 68,000; note: % of control where 0% means no effect
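Derepression screen: silenced CMV-GFP reporter in murine C127i cells, 30 h compound incubation at 37 C, washed cells imaged by laser-scanning cytometer to enumerate GFP-expressing objects of 20 to 120 um.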
CRE-bla Fsk = Cell signaling CRE-BLA (Fsk stim). CHO CRE-bla reporter (cAMP response element driving beta-lactamase), forskolin EC10, beta-lactamase ratio. Potency, µM (highest dose often 38.2 µM), for the others: top-dose activity change, negative = inhibition, usual class: activators. hit rate 2.5% among 71,000. AID 662, 2007; active = well fitted activation curve with a large enough effect in the signal ratio, with a control signal flat, not every such curve was filed as active; inconclusive = small, poorly fitted or top-dose-only effect, or effect the other way, or a change in a side signal; the % refers to the signal ratio; note: potency is the fitted concentration of half-maximal effect; % of control where 0% means no effect
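Using CellSensor CRE-bla CHO cells in Opti-MEM with 0.5% dialyzed FBS, compounds were titrated with EC10 NKH 477 for 3 h at 37 °C. CCF4 ratio (460/530 nm) gave %Activity; AC50 derived.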
HBB splice mod = qHTS Assay for Modulators of Hemoglobin Beta Chain Splicing; HBB splicing reporter cell assay, activation; EGFP reporter with mutant IVS2-654 intron; response scale: normalised to 500 nM splice-correcting PNA; hit rate 0.06% among 65,000; AID 925, 2007; Potency, µM (series often up to 46.1 µM), inactives show at the highest dose activation, hits mostly activators; note: potency is the fitted concentration of half-maximal effect; 0% is about no effect
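Compounds were applied for 2 days to HeLa EGFP-654 cells, 500/well in Optimem with 2% FCS. The reporter's EGFP is disrupted by mis-splicing of beta-globin intron IVS2-654. Readout: summed well GFP fluorescence from 488 nm laser scanning; reference was 500 nM antisense […] 654 PNA.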
ERK AVP inh = qHTS Assay for Inhibitors of the ERK Signaling Pathway using a Homogeneous Screening Assay; Potency, µM (titrated, usually from 57.5 µM), for inactives: at the highest dose activity, negative = inhibition, usual class: inhibitors; AID 995, 2007; hit rate 0.99% among 72,000; HEK293-V1b, vasopressin-stimulated pERK AlphaScreen; note: potency is the fitted concentration of half-maximal effect; % is set by controls: 0 for no effect and ±100 for the full control effect; nearly all actives have a fitted effect of over 55% in size
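Overnight-seeded V1b-HEK293 cells in 1% FBS got compound, then vasopressin (25 nM final, 5 min, 37C), then lysis buffer. AlphaScreen detection of phospho-ERK; activity normalized to basal and full-stimulation controls.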
The depositor's hits bear a star; u = inconclusive; x = not tested or not shown; ! = not active in a repeat; [ ] = remark or other dose. Many of the other results were omitted from the sample, so hits are more common in it than they were. Unless noted, calls come from the whole dose curve; as a rule, active = well fitted curve in the direction sought with a large enough effect; inconclusive = small, poorly fitted or top-dose-only effect, or another doubt; inactive = no such curve, though single readings can be large; an effect the other way counts as inactive or inconclusive.

SMILES	IkB sig inh	GFP derepression	CRE-bla Fsk	HBB splice mod	ERK AVP inh
Cc1noc(C)c1-c1nccc(NCc2cccnc2)n1	2.3%[11.4 µM]	5.0%[9.22 µM]	u	0.3%	2.1%
C/C=C/COC(=O)c1[nH]c2c(c1C)C(=O)CC(c1ccco1)C2 (configuration not stated)	u	-2.3%	1.26µM*	-0.6%	-11.5%
CC1=C(C(=O)Nc2cccnc2)C(c2cccc(O)c2)n2nc(SCc3ccccc3)nc2N1 (configuration not stated)	2.1%	x	x	x	x
COc1ccc(-c2noc(-c3ccccc3-c3ccccc3)n2)cc1OC	1.9%	-1.7%	7.94µM*	0.0%	1.7%
CCn1c2ccccc2c2nnc(SCC(=O)Nc3ncccn3)nc21	-2.4%	10.2%	10µM*	-1.4%	-24.2%
O=C(Cn1ccc2cc(S(=O)(=O)N3CCCCCC3)ccc21)NCCc1ccccc1Cl	-1.4%	x	x	x	x
Cc1nn(C)c(C)c1Sc1ccc(Br)cc1	3.8%	2.2%	3.7%	-1.4%	23.7%
CCNc1ncc2nc(-c3ccc(F)cc3)c(=O)n(C)c2n1	-6.6%[11.4 µM]	0.0%[9.22 µM]	u	-0.8%	-11.3%
COc1c(-c2coc3cc4c(cc3c2=O)CC(O)C(C)(C)O4)ccc2c1C=CC(C)(C)O2 (configuration not stated)	x	x	x	x	3.16µM*
COc1ccc(-c2nc(-c3ccc(NC(=O)c4ccncc4)cc3)no2)cc1OC	u	-8.2%	u	-0.7%	10µM*
CC1=C(C(=O)O)N2C(=O)[C@@H](NC(=O)[C@@H](N)c3ccccc3)[C@@H]2SC1	0.5%[25.6 µM]	-1.7%[20.6 µM]	0.4%[17.1 µM]	-0.6%[20.6 µM]	3.9%[25.7 µM]
COc1c(-c2coc3cc4c(cc3c2=O)CC(OC(C)=O)C(C)(C)O4)ccc2c1C=CC(C)(C)O2 (configuration not stated)	x	x	x	x	15.8µM*
COc1ccccc1C[C@@H](Cc1nc2ccccc2[nH]1)c1nc2ccccc2[nH]1	1.3%[11.4 µM]	-2.4%[9.22 µM]	-9.7%	x	x
c1nc(N2CCCC2)c2[nH]cnc2n1	-2.1%	2.0%	9.2%	-0.6%	31.6µM*
COc1ccc(-n2c(=O)cnc3cnc(N(C)C)nc32)cc1	2.3%[11.4 µM]	2.3%[9.22 µM]	10µM*	-0.9%	-29.9%
N#Cc1cc2c(nc1SCc1cccnc1)CCCCC2	0.2%	0.0%	u	-0.5%	u
Cc1ccc2cc3c(NC(=O)C(C)C)nn(C)c3nc2c1	-1.6%	1.6%	15.8µM*	-1.3%[0.369 µM]	14.8%
Cc1ccc(C(=O)Nc2ccc(Br)cc2)cc1S(=O)(=O)N1CCOCC1	-2.4%	x	x	x	x
O=S(=O)(c1ccc(Cl)cc1)c1nc(-c2ccccc2)oc1N1CCN(c2ccccc2)CC1	-1.7%	x	x	x	x
CCn1cc(C(=O)NCc2ccc(C)o2)c2cc(OC)c(OC)cc2c1=O	1.2%	-0.1%	2.51µM*	1.5%	16.1%
Cc1cccc2cc3c(NC(=O)C(C)C)nn(C)c3nc12	0.3%	-4.1%	3.16µM*	4.3%[57.5 µM]	1.6%
C=CCn1c(SCc2cc(=O)n3ccsc3n2)nc2scc(C3CC3)c2c1=O	u	2.9%	1.58µM*	-0.9%	u
Cc1ccc(OCc2cc(=O)n3cc(C)sc3n2)c(C)c1	-0.2%	x	x	x	x
COCCNC(=O)c1cn(C)c(=O)c2cc(OC)c(OC)cc12	-0.6%	-2.0%	u	-1.3%	-11.1%
COc1ccc(Cl)cc1-c1nc(-c2ccc(NC(=O)c3ccncc3)cc2)no1	-1.1%	0.0%	21.4%	-0.8%	-21.1%
SMILES	IkB sig inh	GFP derepression	CRE-bla Fsk	HBB splice mod	ERK AVP inh
COc1nc(Nc2ccc(OC)c(Cl)c2)nc(OC)n1	-3.9%	6.5%	10µM*	-1.4%	-17.8%
COc1ccccc1NC(=O)CSc1nnc(-c2ccco2)n1Cc1ccco1	2.5%	5.7%	-2.7%	-1.5%	-1.1%
CC(C)CCn1c(SCC#N)nc2c(sc3ccccc32)c1=O	-1.2%	-2.7%	0.398µM*	-0.5%	1.7%
COc1ccc(NC(=O)c2ccc(-c3ccc(-c4noc(C)n4)cc3C)cc2)cc1N1CCN(C)CC1	u	-1.4%	-27.0%	3.3%	12.6µM*!
Cc1nc2cnc(N(C)C)nc2n(-c2ccccc2)c1=O	1.8%[11.4 µM]	-1.9%[9.22 µM]	10µM*	0.3%	-25.5%
COc1cc2c(cc1OC)C(c1cc(OC)c(O)c(OC)c1)CC(=O)N2 (configuration not stated)	-2.2%	x	x	x	x
